# About 79,000 compounds went through this panel and 15% of them were active in at least one assay; those are over-represented in the sample as a whole. Unmarked numbers belong to inactive results. The source made the active and inactive calls. Rule as the data show it: active = growth inhibition above about 70%; inactive = the rest.
# What was measured:
# [1] = NCI Yeast Anticancer Drug Screen. Data for the rad50 strain (AID 155);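 also: 0% = growth of vehicle-only cultures of the same strain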; details: S. cerevisiae rad50 strain growth inhibition, stronger effect = higher value
# Method in brief: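 DNA repair mutant yeast, compound exposure, growth read-out; inhibition is taken relative to vehicle.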
# [2] = NCI Yeast Anticancer Drug Screen. Data for the mec2-1 strain (AID 157); details: S. cerevisiae mec2-1 strain, stronger effect = higher value
# Method in brief: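 Yeast mec2-1 mutant treated with compound. Readout: growth inhibition vs vehicle controls.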
# [3] = NCI Yeast Anticancer Drug Screen. Data for the sgs1 mgt1 strain (AID 161);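 also: 0% = growth of cultures given vehicle only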; details: S. cerevisiae sgs1 mgt1 strain, stronger effect = higher value
# Method in brief: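 Mutant yeast exposed to compound; growth scored against vehicle-only wells.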
# [4] = NCI Yeast Anticancer Drug Screen. Data for the cln2 rad14 strain (AID 165);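 also: 0% = growth equal to vehicle treated cultures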; details: S. cerevisiae cln2 rad14 strain, stronger effect = higher value
# Method in brief: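 cln2 rad14 yeast strain; compound exposure; growth inhibition read vs vehicle controls.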
# [5] = NCI Yeast Anticancer Drug Screen. Data for the bub3 strain (AID 167); details: S. cerevisiae bub3 mutant strain, stronger effect = higher value
# Method in brief: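 In this screen, a yeast mutant lacking normal mitotic checkpoint function is challenged with compound. Relative growth versus vehicle gives the inhibition value.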
# [6] = NCI Yeast Anticancer Drug Screen. Data for the mlh1 rad18 strain (AID 175); details: S. cerevisiae mlh1 rad18 strain growth inhibition, stronger effect = higher value
# Method in brief: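 Yeast w/ defined DNA-repair lesions; compound exposure; growth vs vehicle controls → % inhibition.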
# [7] = at 5.0 µM (retest, dose inferred, filed as 0.5)
# [8] = at 50.0 µM (retest, dose inferred, filed as 5.0)
SMILES,"growth inhibition [1, 7]","growth inhibition [1, 8]",growth inhibition ([1]; at 50.0 µM),"growth inhibition [2, 7]","growth inhibition [2, 8]",growth inhibition ([2]; at 50.0 µM),"growth inhibition [3, 7] [%]","growth inhibition [3, 8]",growth inhibition ([3]; at 50.0 µM),"growth inhibition [4, 7] [%]","growth inhibition [4, 8]",growth inhibition ([4]; at 50.0 µM),"growth inhibition [5, 7]","growth inhibition [5, 8]",growth inhibition ([5]; at 50.0 µM),"growth inhibition [6, 7]","growth inhibition [6, 8]",growth inhibition ([6]; at 50.0 µM)
CC(C)c1ccc2c(c1)CCC1C(C)(CN)CCCC21C (centres undefined),27%,100% (active),99.2% (active),0%,100% (active),99.6% (active),35,100% (active),99.5% (active),-6,99% (active),98.7% (active),10%,100% (active),99.3% (active),32%,100% (active),99.1% (active)
CCCCCCCCCC(C)CC(=O)NCCCN(C)CCCCN(C)C (centres undefined) (tested in a mixture with another compound),-24%,67%,88.8% (active),26%,68%,80.2% (active),35,93% (active),87% (active),28,27%,62.1%,-17%,86% (active),90.2% (active),34%,76% (active),82.3% (active)
COc1cc2c(cc1O)-c1c(cnn1-c1ccc([N+](=O)[O-])cc1)CCC2,7%,56%,79% (active),4%,27%,91.9% (active),4,38%,85.6% (active),3,52%,73% (active),0%,3%,93.2% (active),17%,71% (active),94.8% (active)
Cc1cc(NCCCCCCCNc2cc(C)nc3cc(N)ccc23)c2ccc(N)cc2n1,4%,85% (active),79.6% (active),-11%,76% (active),85.5% (active),12,78% (active),86% (active),12,45%,82% (active),-12%,82% (active),87% (active),-3%,83% (active),91.5% (active)
COC(=O)C(=O)C(/C=N/C(=S)NCCc1ccc(OC)c(OC)c1)=C(/O)c1ccc([N+](=O)[O-])cc1,3%,15%,0.3%,-5%,-3%,-7.95%,13,1%,19.4%,20,-11%,30.9%,6%,-13%,15.4%,-3%,8%,-9.7%
CN(C)c1ccc2c(NCCCCCCNc3ccnc4cc(N(C)C)ccc34)ccnc2c1,10%,95% (active),84.5% (active),7%,97% (active),91.2% (active),16,98% (active),53.4%,1,92% (active),29.4%,-2%,97% (active),30.5%,14%,95% (active),-5.8%
O=C(O)Cc1c[nH]c2ccccc12,46%,-3%,51%,31%,7%,64%,42,-2%,94% (active),9,-12%,49%,85% (active),-8%,92.5% (active),84% (active),-2%,91.2% (active)
CCNC(=S)NC1CCCCCCCCCCC1,99% (active),100% (active),87.8% (active),99% (active),99% (active),75.3% (active),26,88% (active),87.2% (active),51,59%,20.8%,40%,81% (active),82.9% (active),100% (active),100% (active),69.2%

# — PubChem BioAssay (NCI)
